Assay outcomes as filed in PubChem BioAssay.
AmpC inh detg – inhibitors of E. coli AmpC beta-lactamase with detergent; P00811; AmpC hydrolysis of nitrocefin, absorbance 480 nm, 0.01% Triton; Potency, µM (top dose mostly 114 µM), for the others: top-dose activity change, negative = inhibition, most hits filed as inhibitors; 0.041% of 370,000 active;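 further: potency means the concentration at half of the fitted maximal effect; 0% = no-compound wells and -100% = no-enzyme wells; nearly all actives have a fitted effect of over 25% in size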
Target sequence (P00811 whole entry, looked up): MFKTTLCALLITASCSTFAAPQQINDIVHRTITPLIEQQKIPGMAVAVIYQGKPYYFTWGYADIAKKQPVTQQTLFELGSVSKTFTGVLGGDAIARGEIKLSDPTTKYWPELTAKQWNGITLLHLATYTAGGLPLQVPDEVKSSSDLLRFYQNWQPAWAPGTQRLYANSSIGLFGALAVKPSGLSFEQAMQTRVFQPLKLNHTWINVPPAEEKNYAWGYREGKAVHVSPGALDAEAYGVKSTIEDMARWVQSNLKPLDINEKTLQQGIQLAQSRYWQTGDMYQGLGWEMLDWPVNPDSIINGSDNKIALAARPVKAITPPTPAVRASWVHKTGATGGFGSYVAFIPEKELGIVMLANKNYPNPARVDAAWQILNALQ
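AmpC (5.3 nM in the dispensed reagent) in 20 mM phosphate pH 7.0 with 0.01% (detergent screen) or 0.0001% Triton X-100 was preincubated with compounds for 15 min at room temperature. Nitrocefin was then added from an 800 uM solution, and hydrolysis was followed at 480 nm.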
AmpC inh no detg – blocks E. coli AmpC beta-lactamase in detergent-free assay. AmpC nitrocefin hydrolysis, absorbance 480 nm, 0.0001% Triton. Potency, µM (highest dose often 57.1 µM), for the others: at the top dose activity change, negative = inhibition, most hits filed as inhibitors. 0.52% of 330,000 active. AID 485341;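 further: potency means the concentration at half of the fitted maximal effect; plate controls were no compound for no effect and no enzyme for full effect; nearly all actives have a fitted effect of over 20% in size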
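20 mM phosphate pH 7.0 + 0.01% (detergent screen) or 0.0001% Triton X-100; 5.3 nM AmpC reagent; cpd preinc 15 min RT; nitrocefin (800 uM stock) to start; A480 q20 s × 4 min; Activity was normalised to no-enzyme and no-compound control wells.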
HCMV inh – human cytomegalovirus inhibition; HFF cells, HCMV-luciferase reporter, 72 h; active compounds read low; 4.5% of 410,000 active; activity change, negative = inhibition, % at 57.5 µM; in the data active means activity change below about -60%; inconclusive means no clear call, values can overlap the other calls; inactive means above about -39%
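Two compound doses tested in HFFs infected with HCMV-luciferase, MOI 1 PFU/cell, 72 h at 37C. Lysate luminescence read with OneGlo; data normalized against buffer-only and 10uM Salinomycin inhibitor controls.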
FMDV inh – foot and mouth disease virus antiviral activity; Potency, µM (highest dose often 57.9 µM), for the others: top-dose activity change, negative = inhibition, usual class: inhibitors; FMDV antiviral cell-based qHTS; 1.2% of 410,000 active; AID 1159524; calls by dose curve; tested in HEK293T cells; further: read-out not given here; potency means the concentration at half of the fitted maximal effect; nearly all actives have a fitted effect of over 45% in size
HCV inhibitor – HCV inhibition; Huh7.5.1 HCVcc-Cre infection, luciferase reporter, 44 h; 3.4% of 340,000 active; Potency, µM (doses to about 41.8 µM), inactives show at the top dose activity change, negative = inhibition, most hits filed as inhibitors; further: potency means the concentration at half of the fitted maximal effect
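Luciferase read-out (15 sec integration) after a 15 min room-temperature substrate step quantifies HCVcc-Cre infection. Cells, 1,000 per well, had compound added 4 h post-plating, then virus at ~0.5 moi, and were cultured 44 h.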
* = called active by the depositor; ? = inconclusive; · = no result given; ! = not active in a repeat; [ ] = dose if it differs, or a comment. An excerpt weighted towards active compounds, which were near 7.3% of everything screened. Unless noted, the call rests on the fitted dose curve; in most records, active means well fitted curve in the direction sought with a large enough effect; inconclusive means small, poorly fitted or top-dose-only effect, or another doubt; inactive means no such curve, though single readings can be large; an effect the other way counts as inactive or inconclusive. Unless noted, on the % scale 0 is the no-effect control and ±100 the full control effect.

SMILES	AmpC inh detg	AmpC inh no detg	HCMV inh	FMDV inh	HCV inhibitor
Cn1nc(C(F)(F)F)c(-c2ccc(Br)cc2)c1NC(=O)CSCC(=O)O	1.1%	-25.3%	26.4	-6.8%	20.2%
Cc1cccc(C(=O)N2CCCC(CCC(=O)N3CCN(c4ccccn4)CC3)C2)c1C (centres undefined)	2.1%	124.4%	-86.1*	?	?
CN(C)CCN(C(=O)c1ccc(N2C(=O)CCC2=O)cc1)c1nc2cc3c(cc2s1)OCO3	2.2%	3.2%	-22.8	-7.7%	4.9%
COc1ccccc1NC(=O)C(Cc1ccccc1)NS(=O)(=O)c1cccc2nsnc12 (centres undefined)	0.5%	·	-15.2	25.6%	·
O=C(OCc1ccccc1C(F)(F)F)c1ccc(Br)c(S(=O)(=O)N2CCOCC2)c1	·	·	-7.4	-23.4%	-27.2%
Nc1nonc1C(=O)N/N=C/c1cc(Br)ccc1O	-3.4%	-26.0%	-8.1	43.6%	11.2µM*
Cc1csc2nc(COC(=O)c3cccc(NC(=O)COc4ccc(Cl)cc4)c3)cc(=O)n12	8.1%	·	26.8	-13.5%	·
Cc1cccc(N2CCN(C(=O)c3cc4c(=O)n(C)c5ccccc5c4s3)CC2C)c1 (centres undefined)	1.0%	·	14.7	-21.0%	·
CC(Oc1ccc2c(-c3ccccc3)cc(=O)oc2c1)C(=O)NCC1CCC(C(=O)O)CC1 (centres undefined)	?	-32.8%	-21.7	-9.0%	?
CCC(=O)N1N=C(c2ccc(C)cc2)CC1c1ccco1 (centres undefined)	-10.5%	17.3%	23.7	9.3%	-4.7%
CCOc1ccc(C(=O)Nc2ccc3c(c2)OCO3)cc1OCC	-4.5%	-15.7%	43.5	13.6%	5.62µM*
COc1cc(CNC(C)c2ccccc2)cc(Cl)c1OCC(=O)Nc1ccccc1 (centres undefined)	-0.3%	-18.3%[2.29 µM]	-39.4	?	11.2µM*
O=Cc1ccc(C(=O)OCC(=O)NC(=O)Nc2ccccc2F)cc1	·	28.2µM*	·	13.1%	3.8%
Cc1cccc(C)c1NC(=O)C1(C)CCC(=O)N1CCCn1ccnc1 (centres undefined)	·	·	23.5	-11.9%	·
O=C(N/N=C/c1c[nH]c2ccccc12)c1cc(Cl)ccc1O	-8.7%	15.8µM*	-15.0	48.3%	11.7%
Cc1onc(-c2c(F)cccc2Cl)c1C(=O)Nc1cc(S(=O)(=O)N2CCCCC2)ccc1O	·	·	-100.2*	?	?
CCCN(CCC)CCCNC(=O)c1cn(CC)c2ccc(S(=O)(=O)N3CCc4ccccc4C3)cc2c1=O	-1.5%	0.8%	-82.0*!	-9.8%	?
CCCCC(=O)N(CCOC)c1nnc(-c2ccccc2C)s1	0.3%	83.3%	-15.4	-6.3%	1.78µM*
O=C(N1CCc2cc(S(=O)(=O)NC[C@H]3O[C@@H](n4ccc(=O)[nH]c4=O)[C@H](O)[C@@H]3O)ccc2C1)C(F)(F)F	·	·	9.5	-28.0%	?
CCc1ccc(-c2nc(CSCC(=O)NCc3ccc(C)cc3)c(C)o2)cc1	?	·	-39.3	-11.3%	·
COc1cccc(NC(=O)Nc2nnc([C@@H]3C[C@H](O)[C@@H](CO)O3)s2)c1	·	·	0.0	-13.2%	·
CCn1cc(/C=C(\NC(=O)c2ccccc2)C(=O)N2CCOCC2)c2ccccc21	?	76.8%	20.0	6.3%	6.7%
COc1cccc2c1C1COC3C4CC(C(=O)O)C(C(C2)N13)N4C (centres undefined)	·	·	-96.0*	-13.9%	?
Cc1cc(Nc2cccc(Cl)c2)nc2ccc(NC(=O)c3cncc(Br)c3)cc12	18.3%	·	-99.7*	-13.4%	·
CCN(CC)c1ccc(/C=N/NC(=O)c2cccc(S(=O)(=O)N3CCOCC3)c2)cc1	-0.9%	38.3%	47.1	14.1µM*	10µM*
SMILES	AmpC inh detg	AmpC inh no detg	HCMV inh	FMDV inh	HCV inhibitor
CCc1ccccc1Nc1nc(N)nc(COC(=O)c2cccn2C)n1	?	-3.2%	-64.7*	27.4%	?
CCN(CC)C(=O)c1ccc(-c2nnc(OC)c3ccccc23)cc1	3.7%	25.3%	-66.1*	-8.9%	-0.8%
Clc1ccc(Cn2ncc3c(N4CCCCC4)ncnc32)c(Cl)c1	0.7%	·	-21.1	28.2µM*	4.7%
C[C@@H](C(=O)NCCc1ccccc1F)N1C(=O)N2CCc3c([nH]c4ccccc34)[C@@]2(C)C1=O	?	27.5%	4.6	0.0%	6.31µM*
COc1ccc(/C=C2\SC(=O)N(CCNC(=O)Cc3coc4cc(OC)ccc34)C2=O)cc1	-4.8%	-43.0%	-102.5*	0.0%	?
CC(C)C[C@@H]1COc2cccc(N3CCSCC3)c2S(=O)(=O)N1	·	·	16.4	-18.7%	·
O=C(CCS(=O)(=O)c1cc2c(cc1Cl)NC(=O)CO2)NCc1ccccc1Cl	21.4%	·	14.8	-22.1%	·
COc1ccc(S(=O)(=O)N(C)CC(=O)Nc2c(F)cccc2F)cc1	-0.9%	0.141µM*	23.3	-7.4%	11.1%
O=C(O)C1=C[C@H](c2csc3ccccc23)C[C@H](OCc2ccc(CO)cc2)O1	3.0%	-35.6%	4.7	-3.9%	26.8%
CC1=CC(C)(C)N2C(=O)C(=O)c3cc(OC(=O)c4ccco4)cc1c32	5.5%	-7.7%	-87.8*	5.8%	18.0%
Cc1ccccc1OCC(=O)Nc1ccccc1C(=O)OCc1cc(=O)n2c(C)csc2n1	13.4%	·	-75.4*	?	·
Cc1cc(C)cc(NC(=O)Cn2c(=O)n(C(C)C)c(=O)c3oc4ccccc4c32)c1	-4.0%	·	-16.7	-20.6%	·
CC(=O)c1ccc(S(=O)(=O)Nc2cccc(S(=O)(=O)NC3=NCCC3)c2)cc1	-10.5%	-16.7%	-14.6	19.1%	-3.8%
CCC1S/C(=C(\C#N)C(=O)NCc2ccco2)N(c2ccc(F)cc2)C1=O (centres undefined)	?	-19.4%	14.6	-13.3%	-0.3%
CCN1CCN(Cc2ccc(NC(=O)c3cc(NC(=O)c4cnnc5ccccc45)cc(OC)c3)cc2C(F)(F)F)CC1	4.2%	97.8%	-93.7*	-19.1%	?
Cc1cccc(N2CCN(C(=O)c3nn(C)c4c3CS(=O)(=O)c3ccccc3-4)CC2C)c1 (centres undefined)	-2.0%	52.0%	-30.3	?	?
Cc1cc(OC(C)C(=O)N(Cc2ccc(N(C)C)cc2)Cc2ccco2)ccc1Cl (centres undefined)	19.7%	·	-16.8	-9.3%	·
Cc1ccccc1OCCn1c(=S)[nH]c2c(N)ncnc21	?	-37.0%	-79.5*	73.9%	18.3%
Cc1cccc(N2CCN(C(=O)CCNS(=O)(=O)c3ccc4c(c3)oc(=O)n4C)CC2)c1C	-7.2%	73.5%	-39.0	?	?
CCS(=O)(=O)NCc1c(C)ncc2c1CCN(C(=O)c1csc(-c3cccs3)n1)C2	·	·	·	-7.2%	·
COc1ccc(Nc2nccc3c2cc(-c2cccc(F)c2)n3C)cc1OC	·	·	-27.7	·	·
Cc1ccc(S(=O)(=O)N2CCCc3cc(NS(=O)(=O)c4ccc(F)cc4)ccc32)cc1	19.1%	·	?	-24.8%	·
